This is an account of results in publication PMC4336329 (PLoS ONE, 2015).

Screen size: about 310,000 compounds; about 14,000 (4.5%) showed an effect of 50% or more. The effect is printed as a negative number. Only a selection was taken, and strong results are over-represented in it overall.
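Also: peak tail current of the secondary pulse compared with the same well before compound.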

Chain of human ether-à-go-go-related gene (hERG) potassium channel (Q12809 whole entry, looked up): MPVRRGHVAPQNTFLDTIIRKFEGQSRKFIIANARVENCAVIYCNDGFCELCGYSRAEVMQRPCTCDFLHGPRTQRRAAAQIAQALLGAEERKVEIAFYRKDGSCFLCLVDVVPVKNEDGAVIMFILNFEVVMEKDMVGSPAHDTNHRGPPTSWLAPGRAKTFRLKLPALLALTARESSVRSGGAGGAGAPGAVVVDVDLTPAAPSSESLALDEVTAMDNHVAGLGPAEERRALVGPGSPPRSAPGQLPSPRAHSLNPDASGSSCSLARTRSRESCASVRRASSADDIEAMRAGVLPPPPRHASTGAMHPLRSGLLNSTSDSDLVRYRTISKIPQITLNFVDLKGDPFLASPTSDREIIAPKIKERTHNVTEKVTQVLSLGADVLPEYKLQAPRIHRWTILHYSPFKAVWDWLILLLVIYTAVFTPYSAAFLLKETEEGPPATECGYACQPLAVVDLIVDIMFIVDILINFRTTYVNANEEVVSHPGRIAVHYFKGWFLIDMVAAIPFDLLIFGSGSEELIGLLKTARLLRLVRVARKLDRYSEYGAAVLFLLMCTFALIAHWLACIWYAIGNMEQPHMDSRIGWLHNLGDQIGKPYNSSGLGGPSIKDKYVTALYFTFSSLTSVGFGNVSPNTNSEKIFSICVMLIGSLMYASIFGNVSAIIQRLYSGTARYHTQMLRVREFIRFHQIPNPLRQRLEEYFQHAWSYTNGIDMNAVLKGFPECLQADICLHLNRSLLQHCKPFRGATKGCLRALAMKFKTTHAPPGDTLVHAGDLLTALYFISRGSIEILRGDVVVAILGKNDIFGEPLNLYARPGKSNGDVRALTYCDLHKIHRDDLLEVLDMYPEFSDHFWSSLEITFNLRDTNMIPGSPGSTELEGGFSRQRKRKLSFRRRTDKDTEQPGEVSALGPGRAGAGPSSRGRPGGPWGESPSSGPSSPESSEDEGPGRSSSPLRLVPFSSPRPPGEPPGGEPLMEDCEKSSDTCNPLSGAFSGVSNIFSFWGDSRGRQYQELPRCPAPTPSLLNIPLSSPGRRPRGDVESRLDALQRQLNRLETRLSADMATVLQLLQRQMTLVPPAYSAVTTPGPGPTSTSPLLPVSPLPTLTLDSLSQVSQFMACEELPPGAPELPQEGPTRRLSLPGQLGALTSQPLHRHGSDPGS

The assay addresses human ether-à-go-go-related gene (hERG) potassium channel (human, UniProt Q12809). Description: primary screen, population patch clamp on CHO cells stably expressing hERG; higher = less effect of the substance.
With `CCOC(=O)Cc1nnc(NC(=O)CSc2ccccc2)s1`, the “hERG current change (%, negative = inhibition) at 10uM” value is 7.53%. Under `N#CCCS(=O)(=O)c1nnnn1-c1ccccc1` stands -18.7%; under `CCCc1cc(Nc2cccc(OCC)c2)n2ncnc2n1`, -68%; under `CC(CN1CCC(O)CC1)c1ccccc1` (stereo not shown), 10.6%. In the case of `Cc1cc(C)nc(SCCC(=O)Nc2ccc(F)cc2)n1` it was 7.84%; in that of `CCOC(=O)C1(CCCc2ccccc2)CCN(C(=O)CCN2CCCCC2=O)CC1`, -62.8%; in that of `CCNC(=O)NS(=O)(=O)c1cnccc1Nc1cccc(Cl)c1`, 25.1%. In the case of `O=C(Nc1ccc(N2CCOCC2)c(Cl)c1)c1ccc(Br)o1` it was -31.9%.

As to `COCCNC(=O)C1CC2Cn3c(nc4cc(Cl)c(Cl)cc43)C2N1C` (stereo not shown), the “hERG current change (%, negative = inhibition) at 10uM” value is -26.5%. Under `O=C1NC(=O)C(Cc2ccccc2)(c2cccnc2)N1` (stereo not shown) stands 17.7%. For `CCOC(=O)CSc1nc2ccccc2c(=O)n1-c1ccc(C)cn1`, the “hERG current change (%, negative = inhibition) at 10uM” value turned out to be 0.327%.

In the case of `COc1ccc(NC(=O)/C=C/c2ccccc2[N+](=O)[O-])c(OC)c1`, the “hERG current change (%, negative = inhibition) at 10uM” value amounted to 4.66%. `O=C(Cn1nc2sc3ccccc3n2c(=O)c1=O)c1cccs1`: the “hERG current change (%, negative = inhibition) at 10uM” value came to 7.63%. For `CC(C)CCn1c(=O)c2ccccc2n2c(CCl)nnc12`, the “hERG current change (%, negative = inhibition) at 10uM” value worked out at -32.8%. Under `Cc1cc(C)nc(N(C#N)CC(=O)N2CCC(C(N)=O)CC2)n1` stands 20.1%; under `CC(C)CNC(=O)C(=O)NC1CCCC1`, 11.7%. `Cc1ccccc1C1=NC(C(F)(F)F)(C(F)(F)F)c2c(n(C)c(=O)n(C)c2=O)N1`: the “hERG current change (%, negative = inhibition) at 10uM” value was 3.5%.

In the case of `Cc1oc(-c2ccccc2F)nc1CN1CCC(C(=O)NCc2cccnc2)CC1`, the “hERG current change (%, negative = inhibition) at 10uM” value is reported as -26.7%. Under `Cc1cc(C)cc(NC(=O)COC(=O)CCCC2=NS(=O)(=O)c3ccccc3N2)c1` stands -55.9%. As for `Cc1cccc(NC(=O)C2CCN(C(=O)c3ccc(Cl)cc3)CC2)n1`, the “hERG current change (%, negative = inhibition) at 10uM” value is recorded as -51.5%.

Turning to `O=C(Nc1ccc2c(c1)OCO2)c1ccc(CO)cc1`, the “hERG current change (%, negative = inhibition) at 10uM” value is 4.24%. Take `Cc1cc(NC(=O)CCN2C(=O)C3C4C=CC(C4)C3C2=O)c2ccccc2n1` (stereo not shown): the “hERG current change (%, negative = inhibition) at 10uM” value is on record as 7.51%. With `C/C=C(\C)C(=O)NCCN1C2=NC[C@@H](C)N2C[C@@H]1Cc1ccc(OC)cc1`, the “hERG current change (%, negative = inhibition) at 10uM” value was found to be 0.0958%.

Regarding `CC(=O)c1c(C)[nH]c(C(=O)CN2CCN(S(=O)(=O)c3ccccc3[N+](=O)[O-])CC2)c1C`, the “hERG current change (%, negative = inhibition) at 10uM” value turned out to be -6.62%. In the case of `O=C1N(Cc2cccnc2)C[C@@H]2C[C@@H](c3ccc4nsnc4c3)N3CCC[C@@]123` it was -11.3%. In the case of `O=C(CO/N=C/c1ccc(OC(F)F)cc1)NCc1ccco1` it was -51.8%. In the case of `COc1cc(OC)c(C2N(c3ccccn3)C(=O)C3CCCN32)cc1OC` (stereo not shown) it was 13.8%; in that of `CCOC(=O)C1(Cc2cccc(OC)c2)CCN(Cc2cc(OC)ccc2OC)CC1`, -67.2%; in that of `CCCNc1nc(C)nc2c1cnn2CCc1ccccc1`, -12.8%.

Regarding `Cc1ccccc1NC(=O)COC(=O)Cc1ccsc1`, the “hERG current change (%, negative = inhibition) at 10uM” value is recorded as 12.7%. Under `Fc1ccccc1C(c1nnnn1Cc1ccc2c(c1)OCO2)N1CCN(Cc2ccccc2)CC1` (stereo not shown) stands -55.3%; under `Cc1ccc(CNC(=S)NC2CCC(C(C)(C)C)CC2)cc1` (stereo not shown), 10.8%; under `COc1ccc(CN2C3CCC2CC(NC(=O)c2cc(OC)c(OC)c(OC)c2)C3)cc1` (stereo not shown), -31.6%. Under `O=C(O)CCCC(=O)N1CCN(c2nc(-c3ccccc3)c3ccccc3n2)CC1` stands 1.86%. Under `Cc1ncc(CN2CCN(Cc3ccc(F)cc3)C(CCO)C2)s1` (stereo not shown) stands 9.56%.

On to `COc1cc(CN(C)CCc2ccccn2)cc(OC)c1OC.O=C(O)C(=O)O`, for which the “hERG current change (%, negative = inhibition) at 10uM” value is recorded as -11.6%. Under `Cc1ccc(S(=O)(=O)N2CCN(C(=O)c3cccc(-n4cccc4)c3)CC2)cc1` stands -51.3%.

In the case of `COc1ccc(C2CC(c3ccccc3)=NN2C(=O)CN2CCN(Cc3ccccc3)CC2)cc1` (stereo not shown), the “hERG current change (%, negative = inhibition) at 10uM” value is on record as -31.2%. Under `COC(=O)c1cn(NC(=O)Cn2nc([N+](=O)[O-])c(Cl)c2C)c(=O)c2ccccc12` stands 18.6%. For the compound `O=C(/C=C/c1cccs1)N1CCN(Cc2ccc3c(c2)OCO3)CC1`, the “hERG current change (%, negative = inhibition) at 10uM” value came to -47.9%.

As to `CCOc1ccccc1CN1CCN(Cc2c[nH]c3ccccc23)CC1CCO` (stereo not shown), the “hERG current change (%, negative = inhibition) at 10uM” value is -6.71%. In the case of `COC(=O)C1CCN(C(=O)c2cc3c(=O)n4cccc(C)c4nc3n2Cc2ccccc2)CC1` it was 13.2%; in that of `Cc1ccc(C2=NN(C(=O)CCC(=O)O)C(c3ccc4c(c3)OCO4)C2)cc1` (stereo not shown), -2.17%; in that of `Cc1ccc(N2CC(C(=O)N3CCC(C(=O)Nc4cccc(Br)c4)CC3)CC2=O)cc1` (stereo not shown), -60.1%.

Regarding `CN1CCc2c(c3ccccc3n2C)C1.Cl`, the “hERG current change (%, negative = inhibition) at 10uM” value is recorded as 11.4%. Under `C=CCc1ccc(OCCCCN2CC(C)OC(C)C2)c(OC)c1.O=C(O)C(=O)O` (stereo not shown) stands -25.8%. In the case of `CCOC(=O)c1sc(N(Cc2ccccc2)C(=O)CCl)nc1C` it was -6.21%. In the case of `COc1ccc(N2C(=O)CC(Nc3cccc(C(C)=O)c3)C2=O)cc1OC` (stereo not shown) it was 7.07%; in that of `Cc1ccc(C(CNS(=O)(=O)c2ccc(Br)cc2)N2CCN(C)CC2)cc1` (stereo not shown), -72.4%; in that of `C=CCNc1cnn(-c2ccc(C)cc2)c(=O)c1Sc1ccc(C)cc1`, -79.4%. As to `Cc1cc(C)c2nc3nc(C)cc(C)c3c(N)c2c1`, the “hERG current change (%, negative = inhibition) at 10uM” value is on record as -65.5%.

With `O=C1CC(c2ccc(F)cc2)CC2=C1C=Nc1ccccc1N2` (stereo not shown), the “hERG current change (%, negative = inhibition) at 10uM” value is listed as -72.8%.

As for `Cn1c(O)c(C=NC2C(=O)C3(C)CCC2C3(C)C)c(=O)n(C)c1=O` (stereo not shown), the “hERG current change (%, negative = inhibition) at 10uM” value is reported as -0.548%.

With `O=C(CNc1ccc2ccccc2c1)N/N=C/c1ccc(OC(=O)/C=C/c2ccco2)cc1`, the “hERG current change (%, negative = inhibition) at 10uM” value is 22.7%. Under `COc1ccccc1Nc1nc(N)nc(CSC(=S)N2CCCCC2C)n1` (stereo not shown) stands -5.64%. In the case of `O=C(CN(Cc1ccc2c(c1)OCO2)C(=O)CNS(=O)(=O)c1ccccc1)NCc1ccco1` it was -22%; in that of `CCOC(=O)c1ccc(S(=O)(=O)N2CCN(C(C)=O)CC2)cc1`, 0.122%. Under `CCCCCN(C(=O)CCC(=O)OCC(=O)c1ccc(C(C)(C)C)cc1)c1c(N)n(CCCC)c(=O)[nH]c1=O` stands -33.7%; under `CCCn1c(SCc2nc(-c3cccs3)no2)nnc1-c1ccncc1`, -4.13%; under `CCOc1ccccc1CN1CCN(C2CCN(c3ccccc3F)CC2)CC1CCO` (stereo not shown), -71.6%.

On to `Cl.Nc1c2c(nc3ccccc13)CCCC2`, for which the “hERG current change (%, negative = inhibition) at 10uM” value is -39.7%. `CC1=C(C(=O)OC(C)C)C(c2ccccc2)NC(=S)N1C` (stereo not shown): the “hERG current change (%, negative = inhibition) at 10uM” value turned out to be 2.43%.

On to `CC1(C)CC(=O)C(Sc2ccccc2[N+](=O)[O-])=C(O)C1`, for which the “hERG current change (%, negative = inhibition) at 10uM” value is given as 4.99%. Turning to `c1ccc(Cc2noc(CN3CCN(C4CCc5ccccc5C4)CC3)n2)cc1` (stereo not shown), the “hERG current change (%, negative = inhibition) at 10uM” value is recorded as -81.2%.

As for `CSc1ccc(CN2CCCC(CO)(Cc3ccccc3)C2)cc1` (stereo not shown), the “hERG current change (%, negative = inhibition) at 10uM” value is on record as -60.7%.

In the case of `Cc1ccc(-c2nc3c(c(=O)c4ccccc4n3C)c(=O)n2Cc2ccco2)cc1`, the “hERG current change (%, negative = inhibition) at 10uM” value is recorded as 2.18%. As to `CCn1c(=O)cc(OCC(=O)NC(C)c2ccc3c(c2)OCCO3)c2ccccc21` (stereo not shown), the “hERG current change (%, negative = inhibition) at 10uM” value is listed as -4.48%. Turning to `CCCCN(C)C(=O)c1nc2ccccn2c1CNCCCn1nnc2ccccc21`, the “hERG current change (%, negative = inhibition) at 10uM” value was -38%. Under `CNC(=S)N/N=C/C1=CCC2CC1C2(C)C` (stereo not shown) stands -3.84%; under `Cc1ccc(OCCN2CCCC2)cc1.O=C(O)C(=O)O`, -3.76%; under `CNC(=O)CSc1nnc(-c2ccco2)n1-c1ccc(C)cc1`, -49.5%. Regarding `CCOc1ccccc1NC(=O)Cn1c(-c2ccc(Cl)cc2)noc1=O`, the “hERG current change (%, negative = inhibition) at 10uM” value is on record as -2.01%. In the case of `NC(=O)CC(NC(=O)Cc1ccc(Cl)cc1)c1ccc(N2CCC(Cc3ccccc3)CC2)c([N+](=O)[O-])c1` (stereo not shown) it was 17.7%; in that of `CCOc1cc(CN2CCN(C(=O)Cc3ccccc3)CC2)ccc1OC.O=C(O)C(=O)O`, -37.6%. Turning to `CC1CCN(CCCNC(=O)c2ccc(CS(=O)(=O)Cc3ccc(Cl)cc3)o2)CC1`, the “hERG current change (%, negative = inhibition) at 10uM” value is on record as -44%. Turning to `CCN(CC)C(=O)C(=O)c1ccn(-c2c(C)csc2C(=O)OC)c1`, the “hERG current change (%, negative = inhibition) at 10uM” value was -9.5%. Under `CCN(CC)CCCNC(=S)Nc1ccc(Br)cc1` stands -53.2%. Consider `O=C(NN=C1CCN(Cc2ccccc2)CC1)c1ccccc1`, for which the “hERG current change (%, negative = inhibition) at 10uM” value was determined as 7.78%.

With `CC(=O)Nc1ccc(N2CCN(c3ccc(C(F)(F)F)cn3)CC2)nc1`, the “hERG current change (%, negative = inhibition) at 10uM” value is -3.49%. In the case of `O=C(NNC(=O)c1ccco1)c1cccc(Br)c1` it was 0.684%; in that of `Cc1nc(Sc2ccc(Cl)cc2)c(C#N)c(C)c1[N+](=O)[O-]`, 6.1%. In the case of `CCOC(=O)c1ccc(NC(=S)NNC(=O)C2(C)CC2(Cl)Cl)cc1` (stereo not shown) it was 28.4%; in that of `COc1ccccc1C1(CCNS(=O)(=O)c2ccc(C)cc2)CCOC(C(C)C)C1` (stereo not shown), 4.49%; in that of `CCOC(=O)c1ccc(NC(=O)COc2ccccc2CNC2CCCC2)cc1.Cl`, -78.1%. Under `Cc1ccc(NC(=O)CN2CCOCC2)cc1C` stands 14.3%; under `C=CCNc1ncnc2c1[nH]c1ccc(Cl)cc12`, -7.82%; under `O=C(O)C(=O)O.O=C(c1cccs1)N1CCN(CCCc2ccccc2)CC1`, -64.5%. With `CCOC(=O)C1CCN(S(=O)(=O)c2ccc(Cl)s2)CC1`, the “hERG current change (%, negative = inhibition) at 10uM” value is recorded as -13.3%. In the case of `COc1cc(-c2ccc(NC(=O)NC3CC3)c(OC)c2)ccc1NC(=O)NC1CC1` it was 27.9%; in that of `COc1ccc(-c2cc3ccccc3n2CC(O)CNCCO)cc1.O=C(O)C(=O)O` (stereo not shown), 3.61%; in that of `Cc1oc(-c2ccc(Cl)cc2)nc1CS(=O)CC(=O)NCc1ccco1` (stereo not shown), -35.6%.
